We go through eight compounds from PubChem BioAssay (NCATS).

In assay [1] the target is Bile acid receptor (Homo sapiens) (UniProt Q96RI1). The experiment in a line: qHTS assay for small molecule antagonists of farnesoid X receptor signaling (AID 588526). Note: % is set by controls: 0 for no effect and ±100 for the full control effect. Put shortly:
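Concentration-response titrations were fitted to the Hill equation for half-maximal inhibition and maximal response, with data normalised to 50 uM chenodeoxycholic acid and DMSO control wells. Cells: FXR-UAS-bla HEK293T, dialyzed FBS.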

Assay [2] concerns the target Glucocorticoid receptor (Homo sapiens) (UniProt P04150). The experiment in a line: qHTS assay for small molecule agonists of glucocorticoid receptor signaling (AID 588532; active = well fitted curve in the direction sought with a large enough effect in the signal ratio, with a control signal flat; the % refers to the signal ratio;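 note: 100% = dexamethasone at 0.1 µM and 0% = DMSO only wells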). Particulars: HeLa MMTV-bla, beta-lactamase ratio, agonist, 18 h; stronger effect = higher value; percent of dexamethasone control, DMSO zero. Put shortly: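 MMTV-bla HeLa, beta-lactamase reporter; medium with 1% charcoal/dextran-stripped FBS; cpds up to 92 uM, 18 h, 37 C; CCF4 readout 460/530 nm; Hill fit → EC50, efficacy vs 0.1 uM dexamethasone = 100%.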
Background: qHTS replaces the single test concentration by a dilution series.

In assay [3] the target is Vitamin D3 receptor (Homo sapiens) (UniProt P11473). The experiment in a line: qHTS assay for small molecule antagonists of vitamin D receptor signaling (AID 588541).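 Note: receptor activated by calcitriol during compound treatment; series mostly up to about 77 µM; % is set by controls: 0 for no effect and ±100 for the full control effect.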 Put shortly:
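VDR-UAS-bla HEK293T cells (2000/well, 2% charcoal-stripped FBS) were treated with titrated compounds plus 1-alpha,25-dihydroxyvitamin D3 (50 nM or 3 nM final) for 16 h at 37 C. CCF4 beta-lactamase fluorescence was read; Hill fits gave IC50.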

Assay [4] concerns the target Peroxisome proliferator-activated receptor gamma (Homo sapiens) (UniProt P37231). The experiment in a line: qHTS assay for small molecule agonists of peroxisome proliferator-activated receptor gamma signaling (AID 588536; active = well fitted curve in the direction sought with a large enough effect in the signal ratio, with a control signal flat, not every such curve was filed as active; the % refers to the signal ratio;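 note: 0% = DMSO basal wells and 100% = rosiglitazone at 2 µM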). Put shortly: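 Ratiometric blue/green fluorescence (405 nm excitation; 460 and 530 nm emission) from CCF4-loaded HEK293 reporter cells serves as signal. Exposure to test compounds lasts 16 h at 37 C in medium containing 1% charcoal/dextran-treated serum.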

Assay [5] shares this target. The experiment in a line: qHTS assay for small molecule antagonists of peroxisome proliferator-activated receptor gamma signaling (AID 588537; active = well fitted inhibition curve with a large enough effect in the signal ratio, with a control signal flat, not every such curve was filed as active; the % refers to the signal ratio; note: potency is the fitted concentration of half-maximal effect). Put shortly:
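PPAR-gamma-UAS-bla HEK293 cells (3000/well, 1% charcoal/dextran-stripped FBS) were preincubated 6-6.5 h at 37 C, given titrated compounds, then stimulated with 50 nM rosiglitazone for 16 h. Beta-lactamase activity was read with CCF4 dye; IC50 came from Hill fits.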

Assay [6] deals with Estrogen receptor (Homo sapiens) (UniProt P03372). The experiment in a line: qHTS assay for small molecule agonists of estrogen receptor alpha signaling (AID 588514).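 Note: 0% = vehicle only and 100% = reference agonist; nearly all actives have a fitted effect of over 70% in size.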 Put shortly:
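ER-alpha-UAS-bla GripTite HEK 293 cells in medium with 2% charcoal/dextran-treated FBS were treated with compound titrations at 37 C for 18 hrs; beta-lactamase reporter read by CCF4 fluorescence after 2 hrs at RT.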

The nature of assay [7]: qHTS assay for small molecule antagonists of peroxisome proliferator-activated receptor delta signaling (AID 588535; active = well fitted inhibition curve with a large enough effect in the signal ratio, with a control signal flat, not every such curve was filed as active; the % refers to the signal ratio;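 for max response: cells co-treated with a PPAR-delta agonist as stimulator during compound exposure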). As to conditions: HEK293T PPARd-UAS-bla, beta-lactamase FRET ratio, 18 h; 460 nm channel. Put shortly: (§1)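 GeneBLAzer PPAR-delta-UAS-bla HEK293T cells in medium with 2% charcoal/dextran FBS were preincubated 5 hrs at 37 C, then given compounds, incubated 18 hrs at 37 C, and read by CCF4 beta-lactamase fluorescence; IC50 from Hill fits.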

The target of assay [8] is Peroxisome proliferator-activated receptor delta (Homo sapiens) (UniProt Q03181). Described as above. In outline:
as §1

For assay [9], the target named is Androgen receptor (Homo sapiens) (UniProt P10275). The experiment in a line: qHTS assay for small molecule agonists of androgen receptor signaling (AID 588515; active = well fitted curve in the direction sought with a large enough effect in the signal ratio, with a control signal flat; the % refers to the signal ratio; note: % is set by controls: 0 for no effect and ±100 for the full control effect). As to conditions: AR-UAS-bla HEK293, beta-lactamase ratio, agonist 16 h; stronger effect = higher value. Put shortly:
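EC50 and efficacy came from Hill fits of titrations (up to 92 uM) normalized to 30 nM R1881 as 100% and DMSO as 0%. Compound exposure was 16 h at 37 C on AR-UAS-bla HEK293 cells, with a 405/460/530 nm CCF4 fluorescence read.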

Assay [10] shares this target. The experiment in a line: qHTS assay for small molecule antagonists of androgen receptor signaling (AID 588516; active = well fitted curve in the direction sought with a large enough effect in the signal ratio, with a control signal flat, not every such curve was filed as active; the % refers to the signal ratio; note: % is set by controls: 0 for no effect and ±100 for the full control effect). Put shortly: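 Compounds tested in titration against 10 nM R1881 in AR-responsive bla reporter HEK 293 cells; CCF4 fluorescence (460/530 nm) after 16 h exposure gave IC50 and efficacy.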

Several values for one entry are separate records, joined by “and”; a condition that tells them apart may be missing. Identical values can stand only once. Records with an inconclusive call do not appear. Activity calls are given as the source filed them. Unless noted, calls come from the whole dose curve.

Sequence of Androgen receptor (Homo sapiens) (P10275 whole entry, looked up): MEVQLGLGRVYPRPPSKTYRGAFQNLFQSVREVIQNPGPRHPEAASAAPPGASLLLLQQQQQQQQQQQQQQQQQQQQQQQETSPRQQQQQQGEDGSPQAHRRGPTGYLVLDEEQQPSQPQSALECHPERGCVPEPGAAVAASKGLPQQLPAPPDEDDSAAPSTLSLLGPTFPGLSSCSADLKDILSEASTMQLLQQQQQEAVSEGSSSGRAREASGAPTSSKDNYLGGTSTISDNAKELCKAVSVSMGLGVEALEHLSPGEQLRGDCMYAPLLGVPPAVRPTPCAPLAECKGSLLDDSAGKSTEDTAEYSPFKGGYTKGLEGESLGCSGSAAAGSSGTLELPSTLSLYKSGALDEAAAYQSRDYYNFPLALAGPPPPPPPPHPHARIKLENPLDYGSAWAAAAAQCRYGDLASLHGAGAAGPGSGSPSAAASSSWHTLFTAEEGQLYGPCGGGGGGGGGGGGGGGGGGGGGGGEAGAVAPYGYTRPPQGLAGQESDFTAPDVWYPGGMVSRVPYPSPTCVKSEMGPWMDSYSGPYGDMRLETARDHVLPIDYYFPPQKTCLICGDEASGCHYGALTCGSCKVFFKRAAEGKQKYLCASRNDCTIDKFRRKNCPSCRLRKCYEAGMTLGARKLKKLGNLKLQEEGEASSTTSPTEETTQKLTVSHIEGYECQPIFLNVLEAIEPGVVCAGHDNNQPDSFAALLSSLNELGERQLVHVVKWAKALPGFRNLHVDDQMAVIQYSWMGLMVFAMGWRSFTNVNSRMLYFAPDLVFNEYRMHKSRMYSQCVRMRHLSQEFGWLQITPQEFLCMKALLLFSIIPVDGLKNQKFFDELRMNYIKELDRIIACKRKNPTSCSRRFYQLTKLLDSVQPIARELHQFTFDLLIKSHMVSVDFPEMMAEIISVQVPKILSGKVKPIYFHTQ
Sequence of Peroxisome proliferator-activated receptor gamma (Homo sapiens) (P37231 whole entry, looked up): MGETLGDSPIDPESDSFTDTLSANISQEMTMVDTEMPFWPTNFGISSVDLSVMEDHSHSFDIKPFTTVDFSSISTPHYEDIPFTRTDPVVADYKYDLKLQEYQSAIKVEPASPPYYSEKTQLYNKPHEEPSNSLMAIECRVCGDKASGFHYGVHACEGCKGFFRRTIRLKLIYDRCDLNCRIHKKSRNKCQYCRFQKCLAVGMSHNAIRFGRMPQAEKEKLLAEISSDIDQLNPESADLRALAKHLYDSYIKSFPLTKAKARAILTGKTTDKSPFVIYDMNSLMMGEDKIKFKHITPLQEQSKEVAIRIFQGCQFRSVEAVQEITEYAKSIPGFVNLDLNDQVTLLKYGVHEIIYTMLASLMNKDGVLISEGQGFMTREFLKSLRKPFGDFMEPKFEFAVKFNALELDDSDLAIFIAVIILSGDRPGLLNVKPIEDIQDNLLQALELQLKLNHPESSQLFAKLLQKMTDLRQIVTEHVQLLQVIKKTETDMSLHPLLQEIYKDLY
Sequence of Vitamin D3 receptor (Homo sapiens) (P11473 whole entry, looked up): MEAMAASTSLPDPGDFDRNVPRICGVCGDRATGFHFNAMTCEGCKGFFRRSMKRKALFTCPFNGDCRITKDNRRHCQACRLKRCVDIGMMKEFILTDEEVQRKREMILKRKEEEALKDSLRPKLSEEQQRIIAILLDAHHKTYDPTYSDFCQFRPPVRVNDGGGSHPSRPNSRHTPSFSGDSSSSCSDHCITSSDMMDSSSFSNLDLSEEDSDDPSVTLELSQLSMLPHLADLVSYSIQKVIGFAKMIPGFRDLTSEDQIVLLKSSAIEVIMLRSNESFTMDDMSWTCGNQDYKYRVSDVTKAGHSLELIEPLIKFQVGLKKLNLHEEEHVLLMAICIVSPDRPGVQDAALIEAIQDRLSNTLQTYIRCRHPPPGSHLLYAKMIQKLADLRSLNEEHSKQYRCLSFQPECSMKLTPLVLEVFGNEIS
Sequence of Bile acid receptor (Homo sapiens) (Q96RI1 whole entry, looked up): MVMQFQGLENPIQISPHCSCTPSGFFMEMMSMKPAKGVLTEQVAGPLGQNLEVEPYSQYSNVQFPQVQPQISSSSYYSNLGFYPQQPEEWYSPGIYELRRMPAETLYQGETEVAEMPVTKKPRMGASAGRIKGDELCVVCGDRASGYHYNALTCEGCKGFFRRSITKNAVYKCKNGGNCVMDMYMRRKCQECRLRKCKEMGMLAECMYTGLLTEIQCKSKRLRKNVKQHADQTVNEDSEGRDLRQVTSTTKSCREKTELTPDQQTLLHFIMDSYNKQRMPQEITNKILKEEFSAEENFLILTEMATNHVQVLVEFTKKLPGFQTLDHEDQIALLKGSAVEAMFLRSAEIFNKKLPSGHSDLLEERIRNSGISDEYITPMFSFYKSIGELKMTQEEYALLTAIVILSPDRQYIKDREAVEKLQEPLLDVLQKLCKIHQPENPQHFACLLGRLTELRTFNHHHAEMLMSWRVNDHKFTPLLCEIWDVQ
Sequence of Peroxisome proliferator-activated receptor delta (Homo sapiens) (Q03181 whole entry, looked up): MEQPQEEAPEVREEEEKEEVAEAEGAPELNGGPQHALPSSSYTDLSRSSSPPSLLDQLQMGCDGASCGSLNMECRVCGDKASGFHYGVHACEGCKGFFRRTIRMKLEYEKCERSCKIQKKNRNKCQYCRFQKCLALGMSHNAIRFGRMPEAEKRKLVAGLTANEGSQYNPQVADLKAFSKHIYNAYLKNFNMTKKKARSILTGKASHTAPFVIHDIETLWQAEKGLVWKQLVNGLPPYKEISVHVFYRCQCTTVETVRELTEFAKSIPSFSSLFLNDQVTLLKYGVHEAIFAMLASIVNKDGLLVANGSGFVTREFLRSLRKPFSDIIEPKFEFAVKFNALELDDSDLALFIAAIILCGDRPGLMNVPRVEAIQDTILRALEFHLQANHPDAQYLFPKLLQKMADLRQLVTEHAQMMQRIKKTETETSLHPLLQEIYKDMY
Sequence of Glucocorticoid receptor (Homo sapiens) (P04150 whole entry, looked up): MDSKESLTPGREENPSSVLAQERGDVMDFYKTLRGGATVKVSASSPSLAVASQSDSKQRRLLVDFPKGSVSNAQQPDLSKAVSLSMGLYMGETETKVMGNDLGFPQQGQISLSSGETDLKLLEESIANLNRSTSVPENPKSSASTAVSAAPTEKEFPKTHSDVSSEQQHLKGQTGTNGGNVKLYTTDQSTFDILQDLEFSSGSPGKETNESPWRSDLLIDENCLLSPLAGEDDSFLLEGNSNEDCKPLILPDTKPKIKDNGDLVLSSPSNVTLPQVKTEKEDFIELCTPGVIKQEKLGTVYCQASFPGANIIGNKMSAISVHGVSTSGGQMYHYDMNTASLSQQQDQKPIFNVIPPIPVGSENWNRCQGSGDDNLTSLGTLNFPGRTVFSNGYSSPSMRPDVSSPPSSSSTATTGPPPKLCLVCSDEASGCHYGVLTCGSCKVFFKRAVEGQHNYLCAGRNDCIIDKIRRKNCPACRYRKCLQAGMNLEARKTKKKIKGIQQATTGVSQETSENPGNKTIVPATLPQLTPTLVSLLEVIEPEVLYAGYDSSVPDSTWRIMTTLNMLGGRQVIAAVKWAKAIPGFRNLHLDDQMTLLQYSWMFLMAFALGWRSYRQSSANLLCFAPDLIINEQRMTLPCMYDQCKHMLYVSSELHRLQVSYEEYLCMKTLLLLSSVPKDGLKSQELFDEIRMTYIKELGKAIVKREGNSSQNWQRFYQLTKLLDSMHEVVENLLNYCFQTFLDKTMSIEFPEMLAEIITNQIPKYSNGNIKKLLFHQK
Sequence of Estrogen receptor (Homo sapiens) (P03372 whole entry, looked up): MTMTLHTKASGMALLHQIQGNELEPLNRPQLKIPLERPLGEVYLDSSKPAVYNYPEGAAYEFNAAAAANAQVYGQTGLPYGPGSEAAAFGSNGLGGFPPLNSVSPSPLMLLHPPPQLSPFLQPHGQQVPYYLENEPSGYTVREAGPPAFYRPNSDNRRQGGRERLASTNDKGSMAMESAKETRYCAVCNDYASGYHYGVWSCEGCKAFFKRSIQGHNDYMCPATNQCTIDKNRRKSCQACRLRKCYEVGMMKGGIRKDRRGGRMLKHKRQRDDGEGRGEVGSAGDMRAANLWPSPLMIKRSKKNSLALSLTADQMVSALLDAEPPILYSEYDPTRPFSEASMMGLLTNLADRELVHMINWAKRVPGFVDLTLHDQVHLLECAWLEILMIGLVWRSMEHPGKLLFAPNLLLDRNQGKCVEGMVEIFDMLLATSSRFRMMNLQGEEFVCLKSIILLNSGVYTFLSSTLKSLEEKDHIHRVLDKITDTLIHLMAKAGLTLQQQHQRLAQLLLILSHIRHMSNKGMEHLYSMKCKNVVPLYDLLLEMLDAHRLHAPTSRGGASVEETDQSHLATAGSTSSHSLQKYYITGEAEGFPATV

For `Nc1nc(Cl)nc2c1ncn2[C@H]1C[C@H](O)[C@@H](CO)O1`, the compound was classed as inactive in [1] and in assay [3]. The activation in assay [2] was -6.36% (inactive).
For `N[C@@H](Cc1cc(I)c(Oc2cc(I)c(O)c(I)c2)c(I)c1)C(=O)O`, the activation in assay [2] was -13.7% (inactive). Besides, the compound was called inactive in [4] and in assay [3]. Also, the Potency in assay [5] was 39.8 µM (active).
Take `CS(=O)(=O)OCCCCOS(C)(=O)=O`: the compound was called inactive in assay [6], in [8], in assay [4] and in [3]. Also, in assay [7], the max response was -16.8% and 23.8% and -11.6%. In addition, the Potency entry in assay [5] was “inactive”.
On to `CC(=O)N1CCN(c2ccc(OC[C@H]3CO[C@](Cn4ccnc4)(c4ccc(Cl)cc4Cl)O3)cc2)CC1`, for which the compound was called inactive in [6]. Also, the activation in assay [2] is 3.09% (inactive).
As to `COc1cc(OC)c(C(=O)CCCN2CCCC2)c(OC)c1`, the activation in assay [9] is 8.09% (inactive); in [2], 4.51% (inactive). Further, the compound was called inactive in assay [10], in [8], in assay [4] and in [3]. The max response in assay [7] is 15.9%. Moreover, the Potency entry in [5] was “inactive”.
As for `COc1c2occc2cc2ccc(=O)oc12`, the compound was classed as inactive in [1], in assay [8] and in [3]. Moreover, the activation in assay [2] was 1.93% (inactive) and -3.63% (inactive). Moreover, in [7], the max response worked out at 59.3%.
`c1ccc2[nH]c(-c3cscn3)nc2c1`: the result in assay [6], in assay [1], in assay [8], in assay [4] and in assay [3] was inactive. Moreover, the activation is 7.31% (inactive) and -15.4% (inactive) in [9]; -3.88% (inactive) and -4.87% (inactive) in [2]. The max response in [7] is -13.4%. For the same compound, the Potency entry in assay [5] was “inactive”.
For `O=c1c(O)c(-c2ccc(O)cc2O)oc2cc(O)cc(O)c12`, the call in assay [1], in assay [4] and in assay [3] was inactive. In [2], the activation is -17.5% (inactive). The Potency result in assay [5] is “inactive”.
